Measured values as given in the supplement of paper PMC10849652.
Targets with a hit are over-represented here; the source holds about 8,800 in all. About 0.5% of all pairs of compound and target were hits.

Assays:
Assay in all cases: log2 fold change, soluble protein after heating vs DMSO (PISA); higher = thermal stabilisation; K562 lysate, 10 uM; active = over 0.2 and 3.5 SD of the protein, either way, in both replicates (recomputed)
erlotinib = compound: C#Cc1cccc(Nc2ncnc3cc(OCCOC)c(OCCOC)cc23)c1 [erlotinib]
Outline: (§1)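 Thermal stability, expressed as log-two fold change relative to solvent controls, is given from duplicates. Crude K562 extract in PBS pH 7.4 with 1 mM MgCl2, at 1 mg/mL protein, was treated with 10 μM compound for 30 min and heated in aliquots for 3 min across 48°C-58°C. After pooling, adjustment to 0.5% NP-40 at 4°C and centrifugation at 21,000xg for 90 min, supernatant protein was measured by TMTpro 16plex LC-MS/MS with channel sums equalised.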

[1] = compound: C/C(=N\NC(=O)C1=CC(=CC=C1)S(=O)(=O)N2CCOCC2)/C3=C(C=CC(=C3)Cl)O
Outline: as §1

[2] = compound: C1=CC(=CC=C1C2=NC3=C(N2)C=C(C=C3)C(=O)N)OC4=CC=C(C=C4)Cl
Outline: as §1

[3] = compound: C1=CC2=C(C=CC(=C2)/C=C\3/C(=O)NC(=NCC4=CC=CS4)S3)N=C1
Outline: as §1

[4] = compound: C1=CC2=NC=CN=C2C=C1/C=C/3\C(=O)NC(=O)S3
Outline: as §1

[5] = compound: C1=CC=C(C=C1)C2=NC(=C(N2)C3=CC=NC=C3)C4=CC(=C(C=C4)Cl)O
Outline: as §1

[6] = compound: C1=CC=C2C(=C1)C3=NNC4=CC=CC(=C43)C2=O
Outline: as §1

[7] = compound: C1CCN(C1)C(=O)NC2=CC=CC(=C2)NC3=NC=C(C(=N3)NCCC4=CN=CN4)Br
Outline: as §1

[8] = compound: C1CN(CCC1(CC2=CC=C(C=C2)Cl)N)C3=NC=NC4=C3C=CN4
Outline: as §1

IRAK-1-4 Inhibitor I = compound: C1COCCN1CCN2C3=CC=CC=C3N=C2NC(=O)C4=CC(=CC=C4)[N+](=O)[O-] [IRAK-1-4 Inhibitor I]
Outline: as §1

ibrutinib = compound: C=CC(=O)N1CCC[C@@H](n2nc(-c3ccc(Oc4ccccc4)cc3)c3c(N)ncnc32)C1 [ibrutinib]
Outline: as §1

[9] = compound: CC(=O)c1cnc2ccc(-c3cc(Cl)c(O)c(Cl)c3)nc2c1N[C@H]1CC[C@H](CN(C)C)CC1
Outline: as §1

ralimetinib = compound: CC(C)(C)Cn1c(N)nc2ccc(-c3[nH]c(C(C)(C)C)nc3-c3ccc(F)cc3)nc21 [ralimetinib]
Outline: as §1

[10] = compound: CC(C)(O)CC(=O)NCCn1ccc2ncnc(Nc3ccc(Oc4cccc(C(F)(F)F)c4)c(Cl)c3)c21
Outline: as §1

[11] = compound: CC(C)C1=C2N=C(C=C(N2N=C1)NCC3=CC=CC=C3)NCCCCCCN
Outline: as §1

[12] = compound: CC1=C(C(CC(=O)N1)C2=CC=C(C=C2)C(F)(F)F)C(=O)NC3=C(C=C4C(=C3)C=NN4)F
Outline: as §1

[13] = compound: CC1=C(C2=C(C=C1)C(=O)C3=CC=CC=C3N2CCCN)C
Outline: as §1

[14] = compound: CC1=C(C=C(C=C1)NC(=O)C2=CC(=CC=C2)C(C)(C)C#N)NC3=CC4=C(C=C3)N=CN(C4=O)C
Outline: as §1

[15] = compound: CC1=C(C=C(C=C1)NC(=O)C2=CC(=CC=C2)N(C)C)NC(=O)C3=CC=C(C=C3)O
Outline: as §1

[16] = compound: CC1=CC=C(C=C1)SC2=C3C=C(SC3=CN=C2)C(=O)N
Outline: as §1

Measured: log2 fold change

UFM1 (UniProt P61960)
Sequence of UniProt P61960 (P61960 whole entry, looked up): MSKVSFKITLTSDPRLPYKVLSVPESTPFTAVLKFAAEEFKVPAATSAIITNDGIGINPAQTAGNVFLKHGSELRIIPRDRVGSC
inactive: erlotinib 0.035 | [1] 0.078 | [2] -0.003 | [3] 0.085 | [4] 0.029 | [5] -0.013 | [6] 0.123 | [7] 0.066 | [8] 0.013 | IRAK-1-4 Inhibitor I -0.009 | ibrutinib 0.059 | [9] 0.072 | ralimetinib 0.008 | [10] -0.014 | [11] -0.003 | [12] -0.04 | [13] -0.007 | [14] -0.097 | [15] -0.038 | [16] 0.109

TUBB6 (UniProt K7ES63)
inactive: erlotinib -0.19 | [1] 0.058 | [2] -0.06 | [3] 0.047 | [4] -0.01 | [5] -0.154 | [6] -0.029 | [7] -0.19 | [8] -0.22 | IRAK-1-4 Inhibitor I 0.048 | ibrutinib -0.005 | [9] 0.076 | ralimetinib 0.094 | [10] -0.07 | [11] 0.132 | [12] -0.061 | [14] -0.005 | [15] 0.027 | [16] -0.098

TRIM23 (UniProt P36406)
Sequence of UniProt P36406 (P36406 whole entry, looked up): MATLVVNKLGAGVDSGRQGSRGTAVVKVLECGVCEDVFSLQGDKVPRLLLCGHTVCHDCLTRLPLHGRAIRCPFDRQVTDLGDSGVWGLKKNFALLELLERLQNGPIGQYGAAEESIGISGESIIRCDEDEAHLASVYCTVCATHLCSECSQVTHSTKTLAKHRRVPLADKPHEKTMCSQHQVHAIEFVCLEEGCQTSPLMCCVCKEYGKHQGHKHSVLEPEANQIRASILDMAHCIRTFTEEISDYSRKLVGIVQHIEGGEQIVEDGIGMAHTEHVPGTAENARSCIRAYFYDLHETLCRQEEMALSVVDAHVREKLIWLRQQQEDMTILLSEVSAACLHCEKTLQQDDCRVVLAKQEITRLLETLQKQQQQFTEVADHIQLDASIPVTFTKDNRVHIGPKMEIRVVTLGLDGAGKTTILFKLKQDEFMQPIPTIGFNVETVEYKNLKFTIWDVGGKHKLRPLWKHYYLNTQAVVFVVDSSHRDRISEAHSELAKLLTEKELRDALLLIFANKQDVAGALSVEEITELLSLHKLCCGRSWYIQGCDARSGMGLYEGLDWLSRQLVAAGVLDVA
inactive: erlotinib -0.044 | [1] -0.022 | [2] 0.037 | [3] 0.014 | [4] 0.034 | [5] 0.493 | [6] -0.011 | [7] -0.017 | [8] 0.105 | IRAK-1-4 Inhibitor I 0.183 | ibrutinib -0.031 | [9] 0.061 | ralimetinib -0.102 | [10] -0.085 | [11] -0.056 | [12] 0.026 | [13] -0.065 | [14] 0.099 | [15] -0.22 | [16] -0.022

TIMELESS (UniProt Q9UNS1)
Sequence of UniProt Q9UNS1 (Q9UNS1 whole entry, looked up): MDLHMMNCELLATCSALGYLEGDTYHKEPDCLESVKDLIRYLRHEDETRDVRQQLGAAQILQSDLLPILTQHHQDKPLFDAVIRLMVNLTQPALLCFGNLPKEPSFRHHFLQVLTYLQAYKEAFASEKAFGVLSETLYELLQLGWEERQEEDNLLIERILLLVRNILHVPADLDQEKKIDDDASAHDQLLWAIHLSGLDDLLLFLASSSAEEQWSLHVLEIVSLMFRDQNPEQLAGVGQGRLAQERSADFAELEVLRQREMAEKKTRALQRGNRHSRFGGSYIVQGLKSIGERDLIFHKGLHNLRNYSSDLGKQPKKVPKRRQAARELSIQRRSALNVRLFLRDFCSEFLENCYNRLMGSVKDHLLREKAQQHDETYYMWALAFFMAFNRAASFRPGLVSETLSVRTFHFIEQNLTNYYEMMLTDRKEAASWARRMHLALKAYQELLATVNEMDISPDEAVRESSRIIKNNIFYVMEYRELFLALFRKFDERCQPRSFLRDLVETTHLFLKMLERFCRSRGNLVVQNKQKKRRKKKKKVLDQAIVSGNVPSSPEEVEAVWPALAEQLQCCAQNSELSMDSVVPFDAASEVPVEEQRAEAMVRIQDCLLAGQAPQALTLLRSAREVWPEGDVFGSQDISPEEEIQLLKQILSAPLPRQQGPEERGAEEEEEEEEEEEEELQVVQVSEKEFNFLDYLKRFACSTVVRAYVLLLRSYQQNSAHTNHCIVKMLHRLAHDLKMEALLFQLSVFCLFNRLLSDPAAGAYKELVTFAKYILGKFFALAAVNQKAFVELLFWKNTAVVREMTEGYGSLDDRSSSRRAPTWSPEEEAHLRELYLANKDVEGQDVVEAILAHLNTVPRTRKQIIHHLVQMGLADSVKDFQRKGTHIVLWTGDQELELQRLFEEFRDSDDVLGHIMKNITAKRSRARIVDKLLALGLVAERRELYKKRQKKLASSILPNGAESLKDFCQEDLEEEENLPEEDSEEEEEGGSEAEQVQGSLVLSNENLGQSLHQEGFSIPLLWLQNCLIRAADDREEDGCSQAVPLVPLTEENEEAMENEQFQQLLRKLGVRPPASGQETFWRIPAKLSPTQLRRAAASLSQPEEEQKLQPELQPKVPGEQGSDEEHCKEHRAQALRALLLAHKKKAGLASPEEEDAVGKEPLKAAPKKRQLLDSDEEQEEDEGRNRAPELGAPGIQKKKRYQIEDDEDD
inactive: erlotinib 0.023 | [1] 0.069 | [2] -0.083 | [3] -0.003 | [4] -0.002 | [5] -0.001 | [6] -0.068 | [7] -0.018 | [8] 0 | IRAK-1-4 Inhibitor I -0.032 | ibrutinib 0.011 | [9] -0.079 | ralimetinib 0.006 | [10] -0.053 | [11] -0.01 | [12] 0.011 | [13] -0.007 | [14] -0.01 | [15] 0.029 | [16] -0.027

UBXN10 (UniProt Q96LJ8)
Sequence of UniProt Q96LJ8 (Q96LJ8 whole entry, looked up): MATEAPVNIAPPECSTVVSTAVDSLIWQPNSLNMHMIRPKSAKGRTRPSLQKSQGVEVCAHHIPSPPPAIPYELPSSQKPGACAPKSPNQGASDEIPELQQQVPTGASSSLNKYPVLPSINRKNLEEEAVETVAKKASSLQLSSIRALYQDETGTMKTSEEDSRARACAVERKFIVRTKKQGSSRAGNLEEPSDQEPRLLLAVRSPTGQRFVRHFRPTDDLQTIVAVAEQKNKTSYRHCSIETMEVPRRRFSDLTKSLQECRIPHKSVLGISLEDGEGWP
inactive: erlotinib 0.064 | [1] 0.026 | [2] 0.057 | [3] -0.089 | [4] -0.072 | [5] 0.027 | [6] 0.018 | [7] -0.012 | [8] 0.041 | IRAK-1-4 Inhibitor I 0.03 | ibrutinib 0.016 | [9] 0.044 | ralimetinib 0.002 | [10] -0.012 | [11] 0.014 | [13] 0.012 | [14] -0.001 | [15] 0.069 | [16] -0.015

TCF3 isoform 2 (UniProt P15923)
inactive: erlotinib 0.131 | [2] -0.049 | [5] 0.154 | IRAK-1-4 Inhibitor I -0.249 | ralimetinib -0.118 | [10] -0.103 | [11] 0.046 | [14] -0.1 | [15] 0.118

TASP1 (UniProt Q9H6P5)
Sequence of UniProt Q9H6P5 (Q9H6P5 whole entry, looked up): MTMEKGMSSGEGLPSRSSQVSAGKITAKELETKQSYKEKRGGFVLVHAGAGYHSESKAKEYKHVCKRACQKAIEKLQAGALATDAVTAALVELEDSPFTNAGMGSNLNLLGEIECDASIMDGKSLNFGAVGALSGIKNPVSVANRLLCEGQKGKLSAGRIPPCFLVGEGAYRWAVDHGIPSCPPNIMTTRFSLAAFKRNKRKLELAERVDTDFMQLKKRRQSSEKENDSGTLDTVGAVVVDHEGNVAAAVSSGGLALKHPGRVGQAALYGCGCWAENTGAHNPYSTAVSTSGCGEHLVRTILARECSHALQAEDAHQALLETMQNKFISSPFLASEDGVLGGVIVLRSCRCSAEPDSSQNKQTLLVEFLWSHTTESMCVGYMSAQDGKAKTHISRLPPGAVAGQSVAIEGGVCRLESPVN
inactive: erlotinib -0.013 | [2] -0.017 | [4] -0.102 | [5] -0.022 | [7] -0.062 | [8] 0.092 | IRAK-1-4 Inhibitor I 0.055 | ibrutinib 0.005 | [9] 0.04 | ralimetinib -0.073 | [10] -0.062 | [11] 0.028 | [12] 0.089 | [13] -0.114 | [14] 0.009 | [15] -0.012 | [16] 0.067

TNIK isoform 5 (UniProt Q9UKE5)
Sequence of UniProt Q9UKE5 (Q9UKE5 whole entry, looked up): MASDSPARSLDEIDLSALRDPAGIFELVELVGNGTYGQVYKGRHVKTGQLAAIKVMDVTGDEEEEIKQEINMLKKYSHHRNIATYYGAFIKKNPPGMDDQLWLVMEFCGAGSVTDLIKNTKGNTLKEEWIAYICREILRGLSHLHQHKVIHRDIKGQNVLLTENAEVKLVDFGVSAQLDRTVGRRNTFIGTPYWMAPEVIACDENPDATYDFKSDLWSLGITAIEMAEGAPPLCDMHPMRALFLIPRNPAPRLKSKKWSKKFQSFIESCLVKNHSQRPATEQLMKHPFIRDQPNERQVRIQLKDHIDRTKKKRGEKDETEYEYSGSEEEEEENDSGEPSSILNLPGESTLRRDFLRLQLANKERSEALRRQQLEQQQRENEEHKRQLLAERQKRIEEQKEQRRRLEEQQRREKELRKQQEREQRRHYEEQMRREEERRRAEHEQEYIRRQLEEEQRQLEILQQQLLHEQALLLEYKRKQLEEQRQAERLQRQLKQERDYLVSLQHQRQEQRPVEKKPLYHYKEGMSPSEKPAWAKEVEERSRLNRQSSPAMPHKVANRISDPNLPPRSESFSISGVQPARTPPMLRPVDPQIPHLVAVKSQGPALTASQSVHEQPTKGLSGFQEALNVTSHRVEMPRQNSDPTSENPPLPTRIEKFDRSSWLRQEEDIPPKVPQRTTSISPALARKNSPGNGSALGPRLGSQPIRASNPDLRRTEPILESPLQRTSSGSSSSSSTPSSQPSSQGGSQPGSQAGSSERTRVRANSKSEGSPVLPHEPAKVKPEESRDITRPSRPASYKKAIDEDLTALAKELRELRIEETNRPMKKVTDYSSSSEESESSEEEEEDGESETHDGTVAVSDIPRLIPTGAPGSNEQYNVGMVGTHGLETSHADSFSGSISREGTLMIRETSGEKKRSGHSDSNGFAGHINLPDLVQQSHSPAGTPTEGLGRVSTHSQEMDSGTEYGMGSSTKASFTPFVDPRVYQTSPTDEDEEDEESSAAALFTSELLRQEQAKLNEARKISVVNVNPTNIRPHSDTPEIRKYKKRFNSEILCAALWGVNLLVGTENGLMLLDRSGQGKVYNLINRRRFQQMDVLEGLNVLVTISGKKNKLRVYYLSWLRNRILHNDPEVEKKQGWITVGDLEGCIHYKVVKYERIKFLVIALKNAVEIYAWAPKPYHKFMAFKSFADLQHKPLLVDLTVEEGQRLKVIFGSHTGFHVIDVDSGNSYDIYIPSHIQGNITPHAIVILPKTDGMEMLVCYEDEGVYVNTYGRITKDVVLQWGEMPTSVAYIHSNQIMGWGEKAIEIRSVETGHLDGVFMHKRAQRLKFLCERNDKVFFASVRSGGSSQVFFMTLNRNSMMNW
inactive: [4] 0.008 | [5] 0.134 | IRAK-1-4 Inhibitor I -0.038 | ibrutinib 0.07 | [9] 0.345 | ralimetinib 0.016 | [10] -0.026 | [13] -0.091 | [14] 0.276 | [15] -0.004 | [16] -0.136

TM2D3 (UniProt Q9BRN9)
inactive: erlotinib 0.104 | [2] -0.083 | [4] -0.068 | [5] 0.205 | [7] 0.153 | [8] 0.088 | IRAK-1-4 Inhibitor I 0.148 | ibrutinib 0.02 | ralimetinib -0.14 | [10] -0.157 | [11] -0.201 | [15] 0.07

TEDC1 (UniProt Q86SX3)
inactive: erlotinib 0.05 | [2] 0.057 | [5] 0.05 | [7] -0.127 | [8] -0.048 | IRAK-1-4 Inhibitor I -0.06 | [9] -0.023 | ralimetinib -0.049 | [10] -0.001 | [11] -0.066 | [12] 0 | [13] -0.033 | [14] -0.018 | [15] 0.082 | [16] -0.024

TENM4 (UniProt Q6N022)
inactive: [4] -0.334 | ibrutinib -0.043 | [9] 0.035 | [14] 0.162 | [16] -0.109

U2AF1L5 (UniProt P0DN76)
inactive: erlotinib -0.029 | [2] 0.044 | [5] -0.066 | [7] 0.109 | [8] -0.107 | IRAK-1-4 Inhibitor I 0.132 | [9] -0.047 | ralimetinib -0.019 | [10] 0.001 | [11] 0.069 | [12] -0.008 | [13] -0.003 | [15] 0.143 | [16] 0.011

TRAF7 (UniProt Q6Q0C0)
inactive: [1] 0.006 | [3] -0.042 | [5] -0.026 | [6] -0.151 | [7] -0.05 | [8] 0.116 | IRAK-1-4 Inhibitor I -0.047 | ralimetinib 0.046 | [10] -0.091 | [12] 0.023 | [13] -0.022 | [14] 0.07 | [15] -0.031

TPD52L2 isoform 3 (UniProt O43399)
inactive: erlotinib 0.008 | [2] -0.036 | [4] -0.028 | [5] -0.049 | IRAK-1-4 Inhibitor I 0.029 | ibrutinib 0.288 | ralimetinib 0.167 | [10] -0.038 | [11] 0.017 | [12] -0.007 | [15] 0.107

TPM3 isoform 3 (UniProt P06753)
Sequence of UniProt P06753 (P06753 whole entry, looked up): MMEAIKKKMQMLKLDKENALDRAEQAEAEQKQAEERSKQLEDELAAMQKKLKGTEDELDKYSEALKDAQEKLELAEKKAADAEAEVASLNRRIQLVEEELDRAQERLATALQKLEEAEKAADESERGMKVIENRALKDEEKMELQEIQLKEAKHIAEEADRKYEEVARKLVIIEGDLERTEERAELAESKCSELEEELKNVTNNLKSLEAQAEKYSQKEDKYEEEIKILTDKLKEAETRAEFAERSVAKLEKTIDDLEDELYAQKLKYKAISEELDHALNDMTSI
inactive: erlotinib -0.074 | [1] -0.007 | [2] -0.076 | [3] -0.006 | [5] -0.033 | [6] 0.08 | [7] 0.084 | [8] -0.068 | IRAK-1-4 Inhibitor I -0.016 | [9] 0.066 | ralimetinib 0.145 | [10] 0.093 | [11] -0.125 | [13] 0.005 | [14] -0.157 | [15] 0.012 | [16] -0.032

UBR4 isoform 4 (UniProt Q5T4S7)
inactive: erlotinib 0.121 | [1] -0.209 | [2] -0.073 | [3] -0.071 | [5] 0.136 | [6] 0.016 | [7] 0.119 | [8] -0.094 | IRAK-1-4 Inhibitor I 0.097 | [9] 0.131 | ralimetinib -0.092 | [10] -0.201 | [11] 0.111 | [13] 0.331 | [15] -0.02 | [16] 0.034

TNFAIP3 (UniProt P21580)
Sequence of UniProt P21580 (P21580 whole entry, looked up): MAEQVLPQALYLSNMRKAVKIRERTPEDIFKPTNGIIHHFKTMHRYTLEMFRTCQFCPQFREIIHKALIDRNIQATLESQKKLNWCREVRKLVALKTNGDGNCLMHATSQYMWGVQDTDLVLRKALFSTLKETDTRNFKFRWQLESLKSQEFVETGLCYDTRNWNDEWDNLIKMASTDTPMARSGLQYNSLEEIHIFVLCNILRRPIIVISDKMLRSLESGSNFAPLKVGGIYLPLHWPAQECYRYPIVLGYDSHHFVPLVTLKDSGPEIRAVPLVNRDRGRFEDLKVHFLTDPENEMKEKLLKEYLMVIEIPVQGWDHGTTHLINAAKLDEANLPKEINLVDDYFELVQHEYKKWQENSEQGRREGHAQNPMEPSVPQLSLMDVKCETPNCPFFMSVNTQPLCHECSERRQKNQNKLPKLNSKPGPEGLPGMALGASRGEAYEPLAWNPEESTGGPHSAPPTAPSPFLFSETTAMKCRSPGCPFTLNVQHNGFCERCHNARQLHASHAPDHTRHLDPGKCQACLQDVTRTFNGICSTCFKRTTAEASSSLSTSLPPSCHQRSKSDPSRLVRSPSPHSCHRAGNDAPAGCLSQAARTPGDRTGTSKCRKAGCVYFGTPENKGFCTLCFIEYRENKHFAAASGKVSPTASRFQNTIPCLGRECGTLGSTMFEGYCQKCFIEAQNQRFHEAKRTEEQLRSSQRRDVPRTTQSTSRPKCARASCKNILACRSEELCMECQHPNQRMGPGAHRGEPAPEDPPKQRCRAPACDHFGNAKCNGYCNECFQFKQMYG
inactive: erlotinib 0.018 | [2] 0.024 | [4] 0.03 | [5] -0.049 | [7] -0.296 | [8] 0.09 | IRAK-1-4 Inhibitor I 0.047 | ibrutinib -0.123 | [9] -0.1 | ralimetinib -0.056 | [10] 0.005 | [11] -0.045 | [12] 0.003 | [13] 0.016 | [14] -0.035 | [15] 0.068 | [16] 0.053
